# Cruzain noTriton – cruzain (T. cruzi) inhibition without detergent | P25779 | 200,000 tested, 2.3% active | purified cruzain, Z-FR-AMC fluorescence, no detergent | Potency, µM, inactives show max response, negative = inhibition, hits mostly inhibitors;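 note: plate controls were enzyme without inhibitor for no effect and buffer without enzyme for full effect; nearly all actives have a fitted effect of over 40% in size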
# Target sequence (P25779 123-467 limits assumed): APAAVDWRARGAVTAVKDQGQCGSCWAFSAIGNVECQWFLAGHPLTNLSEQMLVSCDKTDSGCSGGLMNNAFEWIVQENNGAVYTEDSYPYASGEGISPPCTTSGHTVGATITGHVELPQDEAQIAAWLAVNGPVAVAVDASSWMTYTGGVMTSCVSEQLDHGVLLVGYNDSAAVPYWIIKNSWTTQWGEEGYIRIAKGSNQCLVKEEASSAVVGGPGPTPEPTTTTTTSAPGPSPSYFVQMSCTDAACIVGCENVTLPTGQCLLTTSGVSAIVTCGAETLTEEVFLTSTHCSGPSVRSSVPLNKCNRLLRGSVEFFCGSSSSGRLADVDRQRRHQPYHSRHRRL
#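 Detergent-free condition (0.00005% Triton X-100) in acetate buffer pH 5.5 with DTT. 1.5 nM enzyme and compound were pre-mixed 15 min, then 2 uM Z-FR-AMC substrate added; reaction progress from fluorescence change between first and third reads (60 s).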
# Cruzain inh Det – cruzain (T. cruzi) inhibition with detergent. P25779. purified cruzain, Z-FR-AMC fluorescence, 0.01% Triton. Potency, µM, inactives show max response, negative = inhibition, usual class: inhibitors. 200,000 tested, 0.43% active. AID 1478;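 note: plate controls were neutral wells for no effect and buffer without enzyme for full effect; nearly all actives have a fitted effect of over 40% in size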
#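 Read-out: AMC fluorescence (360 nm excitation, 450 nm emission), four reads over 2 min, first-to-third difference used. Conditions: cruzain 1.5 nM, Z-FR-AMC 2 uM, pH 5.5 acetate, 5 mM DTT, 0.01% Triton X-100.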
# The depositor's hits bear a star; ? = inconclusive. Hits are enriched below; roughly 2.4% of the tested compounds scored in any of these assays. Calls come from the whole dose curve; as a rule, active = well fitted curve in the direction sought with a large enough effect; inconclusive = small, poorly fitted or top-dose-only effect, or another doubt; inactive = no such curve, though single readings can be large; an effect the other way counts as inactive or inconclusive. Potency is the fitted concentration of half-maximal effect.
SMILES,Cruzain noTriton,Cruzain inh Det
Cc1nc(NC(=O)c2ccccc2)sc1-c1csc(NCCc2ccccc2)n1,?,-9%
Cc1ncc(COP(=O)(O)O)c(C)c1O,-1%,5%
C[C@@](N)(C(=O)O)c1cccc(CC(=O)O)c1,4%,0%
NC(=S)N/N=C/c1ccc2ccccc2c1,0.79µM*,2.2µM*
COC(=O)c1ccc(C(NC(=O)OCc2ccccc2)/C(C)=C/[C@@H](C)C(=O)NCc2cc(F)cc(F)c2)cc1 (stereo partly drawn),2%,-1%
COC(=O)c1ccc(/C=N/Nc2nc(-c3ccc(C)cc3)cs2)cc1,13µM*,-11%
O=C(O)CNC(=O)c1ccccc1O,3%,2%
CCc1c(C)sc(NC(=O)c2cc(-c3ccc(O)cc3)on2)c1C#N,7.9µM*,-1%
Cc1c(Cl)cccc1NC(=O)c1ccc2c(c1)nnn2C1CCCC1,-2%,-1%
Nc1ccn([C@@H]2O[C@H](COC(=O)C34CC5CC(CC(C5)C3)C4)[C@@H](O)[C@@H]2O)c(=O)n1,2%,1%
CN(C)S(=O)(=O)c1ccc(C(=O)Nc2nnc(SCc3cccc(F)c3)s2)cc1,4µM*,-1%
CCOC(=O)CNC(=O)c1ccc2c(c1)OCCO2,-4%,8%
O=C(c1ccccc1)c1c2c(cc3sc4ccccc4[n+]13)-c1cccc3cccc-2c13,25µM*,-23%
COc1ccc(CNC(=S)N/N=C/c2ccc(OC)c(OC)c2)cc1,10%,-6%
CCc1ccc(C(=O)COC(=O)C(Cc2ccccc2)NC(=O)C2CCC(C)CC2)cc1 (stereo not drawn),-15%,7%
CCCCN1CCc2nc(Nc3ccc(OC)cc3OC)ncc2C1,-4%,-1%
Cc1ccc(CNc2nc(N)c([N+](=O)[O-])c(Nc3cccc(F)c3)n2)cc1,20µM*,-1%
COc1cc(Nc2nc(SCc3ccccc3F)nc3ccccc23)cc(OC)c1,25%,1%
c1ccc(C2CO2)cc1 (stereo not drawn),-2%,4%
Cc1cccc(CN2C(=O)c3ccccc3Sc3ccc(C(=O)NCCc4ccccc4)cc32)c1,?,1%
COc1cccc(NC(=S)NCCC(c2ccccc2)c2ccccc2)c1,-9%,-3%
Cc1ccc(S(=O)(=O)NC2c3cccc4cccc(c34)C2Sc2nc(C)cc(C)n2)cc1 (stereo not drawn),25µM*,-3%
COc1ccc(C(=O)Nc2cc(C(C)C)c(O)c(S(=O)(=O)c3ccc(OC)cc3)c2C)cc1,25µM*,-1%
COc1ccc(-n2c(SCC(=O)NC3CCCCC3)nc3c([nH]c4ccccc43)c2=O)cc1,-3%,-1%
CCOC(=O)c1sc(NC(=O)C(CC)OC(=O)C(CC(C)C)NC(=O)c2ccccc2)nc1C (stereo not drawn),-7%,10µM*
SMILES,Cruzain noTriton,Cruzain inh Det
Cc1ccc(C(=O)NCc2ccc3c(c2)OCO3)cc1S(=O)(=O)N1CCOCC1,9%,-3%
CC(C)CCNS(=O)(=O)c1ccc(N2CCCCS2(=O)=O)cc1,-4%,0%
COc1ccc(C(=O)Nc2cc(C(C)C)c(O)c(S(=O)(=O)c3ccc(Cl)cc3)c2C)cc1,?,-2%
O=Nc1c(-c2c(O)[nH]c3cc(Br)ccc23)[nH]c2ccccc12,32µM*,-3%
CCc1cnc2c(c1SCC(=O)Nc1ccc(Cl)cc1)c(=O)n(C)c(=O)n2C,-9%,0%
CCn1c(NC(=O)Nc2cccc(C)c2C)cc2sccc21,25µM*,-1%
Cc1nc2cnc(Oc3cccc(Cl)c3)nc2n(Cc2ccc(F)cc2)c1=O,8%,-3%
Cc1c2cccc(Sc3ccccc3)c2c2c3c(cccc13)[S+](c1ccccc1)C2 (stereo not drawn),2.5µM*,1%
Nc1cccc2c(N)cccc12,2%,-5%
CN(C)c1ccc(C(=O)NCc2ccc3c(c2)CCN3C(=O)c2ccc(Cl)cc2)cc1,-2%,6%
CCOc1ccc(C2NC(=O)c3sc(=S)n(-c4ccccc4)c3N2)cc1 (stereo not drawn),-18%,-12%
COc1ccc(-c2c(C#N)c(SCC(=O)Nc3ccc(C)c(C)c3)nc(C)c2C(=O)Nc2ccc(Cl)cc2)cc1,6.3µM*,1%
CCCCN1C(=O)CN(C2CCCCCC2)C(=O)C1c1ccc(OCC)c(OC)c1 (stereo not drawn),15%,0%
COc1ccc(C(C(=O)NC2CCCC2)N(C(=O)c2snc(-c3ccc(F)cc3)c2N)c2ccc(OC)cc2)cc1 (stereo not drawn),25µM*,2%
CCC(/C=C/C(C)C1CCC2C3CCC4=CC(=O)CC[C@@]4(C)C3CC[C@@]12C)C(C)C (stereo partly drawn),5%,-1%
O=C(Cc1ccccc1)NCCC1=CCCCC1,-9%,1%
O=C(CSc1oc(-c2ccccc2)nc1S(=O)(=O)c1ccc(Cl)cc1)Nc1ccc(F)cc1,6%,-5%
COc1cccc(-c2nc(N3CCN(c4ccccc4)CC3)c3ccccc3n2)c1O,10µM*,1%

# Source: PubChem
